Measured values as given in PubChem BioAssay AID651947 (Broad Institute, 2012).
Results with a measured potency or affinity are listed apart. Inconclusive results are not listed. Unmarked numbers belong to inactive results.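 How the source made its calls: active means luminescence drop in HepG2 cells whose fitted half-effect dose is at most twice the top valid dose; inconclusive means flat curve with 30 to 70% signal loss, or unreliable fit; inactive means the rest.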

Experiment: cytotoxicity in HepG2 cells, dose response, cytotoxicity control, cell-based, plate reader, dry powder (AID 651947)
Settings: HepG2 viability, ATP luminescence (CellTiter-Glo), 48 h, stronger effect = lower value; at 26 µM unless noted

| Compound | max activity |
| --- | --- |
| FC(F)(F)Oc1ccccc1-c1nnc(SCc2ccccc2)o1 | -9.41% [at 6 µM] |
| FC(F)(F)Oc1cccc(-c2nnc(SCc3ccccc3)o2)c1 | -17.6% [at 0.195 µM] |
| Fc1ccc(-c2nnc(SCc3cn(Cc4ccccc4)nn3)o2)cc1 | 22.1% [at 3 µM] |
| c1ccc(-c2nnc(SCc3ccncc3)o2)cc1 | -21.6% [at 0.38 µM] |
| c1ccc(Cn2cc(CSc3nnc(C4CCC4)o3)nn2)cc1 | -18.3% [at 0.38 µM] |
| Cc1cccc(CSc2nnc(-c3ccccc3)o2)c1 | -51.5% [at 0.195 µM] |
| CC(C)c1nnc(SCc2ccccc2)o1 | 28.6% [at 0.38 µM] |
| O=S(Cc1ccccc1)c1nnc(-c2ccccc2)o1 (stereo not given) | -53.1% |
| c1ccc(-c2nnc(SCCC3OCCCO3)o2)cc1 | 12.9% [at 0.8 µM] |
| FC(F)(F)CNCCSc1nnc(-c2ccccc2)o1 | -10% [at 12 µM] |
| Brc1cccc(-c2nnc(SCc3ccccn3)o2)c1 | -18% [at 1.6 µM] |
| c1ccc(CSc2nnc(-c3cnco3)o2)cc1 | -31.7% [at 12 µM] |
| CS(=O)(=O)c1cccc(CSc2nnc(-c3ccccc3)o2)c1 | -12.6% [at 0.38 µM] |
| COc1ccc(-c2nnc(SCc3ccccc3)o2)cc1 | -23.7% [at 6 µM] |
| FC(F)(F)Oc1ccccc1CSc1nnc(-c2ccccc2)o1 | -50.7% [at 1.6 µM] |
